{"source": "PubChem BioAssay (NCATS)", "note": "Records with an inconclusive call do not appear. Activity calls are given as the source filed them. Calls come from the whole dose curve; as a rule, active = well fitted inhibition curve with a large enough effect; inconclusive = small, poorly fitted or top-dose-only effect; inactive = flat fitted curve, though single readings scatter."}
{"target": "Aldehyde dehydrogenase, mitochondrial (Homo sapiens) (UniProt P05091)", "test": "qHTS for Inhibitors of the Aldehyde Dehydrogenase Family (ALDH2) Primary screen (AID 2061308);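 note: plate controls were vehicle for no effect and reference inhibitor for full effect; nearly all actives have a fitted effect of over 55% in size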", "conditions": "ALDH2 enzyme inhibition qHTS, 1536-well; series mostly up to 56 µM; activity change, negative = inhibition: at the top concentration"}
{"smiles": "CC(C)c1ccccc1-c1nc(NCc2ccc(-c3cccnc3)cc2)c2sccc2n1", "activity change, negative = inhibition": "0.138% (inactive)"}
{"smiles": "Cc1cc2c(s1)c1cnn(Cc3ccc(F)c(F)c3)c(=O)c1n2C", "activity change, negative = inhibition": "11% (inactive)"}
{"smiles": "COc1ccc(-c2csc(N3CCC(C(N)=O)CC3)n2)cc1OC", "activity change, negative = inhibition": "5.59% (inactive)"}
{"smiles": "Cc1cc2c(s1)c1cnn(Cc3ccc(F)cc3Cl)c(=O)c1n2C", "activity change, negative = inhibition": "6.41% (inactive)"}
{"smiles": "Cc1cc(C)nc(NC(=S)N2CCN(c3nncs3)CC2)c1", "activity change, negative = inhibition": "-4.6% (inactive)"}
{"smiles": "N#CC1=C(Nc2nc3ccccc3o2)OC2=C(C(=O)CCC2)C1c1[nH]ncc1Cl", "note": "(stereo not given)", "activity change, negative = inhibition": "0.614% (inactive)"}
{"smiles": "C=C1C(=O)O[C@@H]2/C=C(/C)[C@@H](OC(C)=O)C/C=C(\\C)C[C@@H](OC(=O)/C(=C/CO)CO)[C@@H]12", "activity change, negative = inhibition": "19.8% [at 28 µM] (inactive)"}
{"smiles": "COCCN(CCOC)c1nc(C)nc2c1nc(-c1ccccc1)n2CCCN(C)C", "activity change, negative = inhibition": "5.79% (inactive)"}
{"smiles": "CCC(OC(=O)c1ccc(S(C)(=O)=O)c([N+](=O)[O-])c1)C(=O)NC1C2CC3CC(C2)CC1C3", "note": "(stereo not given)", "activity change, negative = inhibition": "5.65% (inactive)"}
{"smiles": "COc1cc(O)c(C(CC(=O)N2CCCC(C)C2)c2ccc(OC)c(OC)c2)c(OC)c1", "note": "(stereo not given)", "activity change, negative = inhibition": "-16.8% [at 114 µM] (inactive)"}
{"smiles": "CCOc1ccc(CCNC(=O)c2cc3sccc3n2Cc2ccccn2)cc1OCC", "activity change, negative = inhibition": "0.765% (inactive)"}
{"smiles": "Cc1ccc(OCCn2c(CCNC(=O)CCc3ccccc3Br)nc3ccccc32)cc1", "activity change, negative = inhibition": "8.05% (inactive)"}
{"smiles": "Cc1cc2c(s1)c1cnn(Cc3ccc(C(C)C)cc3)c(=O)c1n2C", "activity change, negative = inhibition": "12.6% (inactive)"}
{"smiles": "COc1ccccc1CNC(=O)Nc1nnc(-c2ccncc2)s1", "activity change, negative = inhibition": "24.9% (inactive)"}
{"smiles": "Cc1ccc(S(=O)(=O)Nc2cnccc2C(=O)Nc2nc(-c3ccncc3)cs2)cc1", "activity change, negative = inhibition": "6.31% (inactive)"}
{"smiles": "O=C(O)CCc1cc(F)c(S(=O)(=O)N2CCN(S(=O)(=O)c3ccc4c(c3)OCCO4)CC2)cc1F", "activity change, negative = inhibition": "2.44% (inactive)"}
{"smiles": "O=C(c1ccc2c(c1)ncn2-c1ccc(C(F)(F)F)cc1)N1CCCCC1", "activity change, negative = inhibition": "-9.74% (inactive)"}
{"smiles": "O=C(O)c1c(-c2ccccc2)no[n+]1[O-]", "activity change, negative = inhibition": "8.35% (inactive)"}
{"smiles": "CCOc1ccccc1-c1nnc2n1N=C(c1ccc(OC)c(OC)c1)CS2", "activity change, negative = inhibition": "5.55% (inactive)"}
{"smiles": "COC(=O)c1ccc(O)c2ncccc12", "activity change, negative = inhibition": "7.52% (inactive)"}
{"smiles": "COc1cccc(CNc2ccc(S(=O)(=O)Nc3nc4ccccc4o3)cc2)c1O", "activity change, negative = inhibition": "-12% (inactive)"}
{"smiles": "O=C(Nc1ccc(-c2ccccc2)cc1)[C@H](Cc1ccc(O[S+](=O)([O-])c2cccc3cnccc23)cc1)N[S+](=O)([O-])c1cccc2cnccc12", "activity change, negative = inhibition": "-6.98% (inactive)"}
{"smiles": "CC1(C)CC[C@]2(C(=O)O)CC[C@]3(C)C(=CCC4[C@@]5(C)C[C@@H](O)[C@H](O)[C@@](C)(CO)C5CC[C@]43C)C2C1", "note": "(stereo not given in full)", "activity change, negative = inhibition": "-5.02% [at 28 µM] (inactive)"}
{"smiles": "Cc1ccc(S(=O)(=O)Nc2cnccc2C(=O)Nc2nc(-c3cc4ccccc4o3)cs2)cc1", "activity change, negative = inhibition": "-0.775% (inactive)"}
{"smiles": "CC1=CC(=O)CC(C)(C)C1CCC(C)OC1OC(COC(=O)c2cc(O)c(O)c(O)c2)C(O)C(O)C1O", "note": "(stereo not given)", "activity change, negative = inhibition": "-15.1% [at 28 µM] (inactive)"}
{"smiles": "CCN1CCN(c2cc(-c3ccc(F)cc3)c3c(n2)CCCCCC3)CC1", "activity change, negative = inhibition": "4.17% (inactive)"}
{"smiles": "O=C(OCC#CCSc1nnc(-c2cccc(F)c2)o1)c1ccc(F)cc1", "activity change, negative = inhibition": "-7.63% (inactive)"}
{"smiles": "Cc1ccc(C(=O)Nc2ccc(N3CCOCC3)cc2)cc1", "activity change, negative = inhibition": "11.4% (inactive)"}
{"smiles": "Cc1cc(C)nc(NC(=S)N2CCN(c3cc(C#N)cc(C#N)c3)CC2)c1", "activity change, negative = inhibition": "-6.14% (inactive)"}
{"smiles": "CCCn1c(C)nc2c(NC(C)CN(C)C)nc(C)nc21", "note": "(stereo not given)", "activity change, negative = inhibition": "-5.84% (inactive)"}
{"smiles": "N#Cc1ccccc1CNc1nc2ncc(Br)cc2[nH]1", "activity change, negative = inhibition": "0.496% (inactive)"}
{"smiles": "O=C(O)c1ccc2c(c1)C(=O)N([C@H](Cc1ccc(Cl)cc1)C(=O)O)C2=O", "activity change, negative = inhibition": "2.58% (inactive)"}
{"smiles": "COc1cc2nc(N3CCN(C)CC3)nc(NCCN(C)C)c2cc1OC", "activity change, negative = inhibition": "7.41% (inactive)"}
{"smiles": "CC(C)CC(O)C(=O)Nc1cc(C(F)(F)F)ccc1Cl", "note": "(stereo not given)", "activity change, negative = inhibition": "14.8% (inactive)"}
{"smiles": "COc1cc(O)c(C(CC(=O)N2CC(C)OC(C)C2)c2ccc3c(c2)OCO3)c(OC)c1", "note": "(stereo not given)", "activity change, negative = inhibition": "0.152% (inactive)"}
{"smiles": "COc1cc(C2CC(=O)Nc3c2cc(Br)c2ccccc32)cc(OC)c1OC", "note": "(stereo not given)", "activity change, negative = inhibition": "-2.19% (inactive)"}
{"smiles": "Cc1cc2c(s1)c1cnn(Cc3ccc(F)c(Cl)c3)c(=O)c1n2C", "activity change, negative = inhibition": "0.559% (inactive)"}
{"smiles": "COc1ccccc1C(=O)Nc1nc(-c2ccccc2)cs1", "activity change, negative = inhibition": "-4.39% (inactive)"}
{"smiles": "O=C([C@H](Cc1ccc(O[S+](=O)([O-])c2cccc3cnccc23)cc1)N[S+](=O)([O-])c1cccnc1)N1CCN(c2ccccc2)CC1", "activity change, negative = inhibition": "-15.4% (inactive)"}
{"smiles": "CCC(=O)NC(c1cccs1)c1ccc2cccnc2c1O", "note": "(stereo not given)", "activity change, negative = inhibition": "6.39% (inactive)"}
